An excerpt weighted towards active compounds, which were near 2.4% of everything screened.
D2 ag-1: D2 dopamine receptor (human) agonism | P14416 | HEK293 T-REx D2 cells, calcium flux agonist mode | activation, % at 2 µM | 340,000 compounds, 0.53% hits;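 active = activation over 3 SD above normal in the single-dose calcium agonist read, cut at about 30% in these data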
Target sequence (P14416 whole entry, looked up): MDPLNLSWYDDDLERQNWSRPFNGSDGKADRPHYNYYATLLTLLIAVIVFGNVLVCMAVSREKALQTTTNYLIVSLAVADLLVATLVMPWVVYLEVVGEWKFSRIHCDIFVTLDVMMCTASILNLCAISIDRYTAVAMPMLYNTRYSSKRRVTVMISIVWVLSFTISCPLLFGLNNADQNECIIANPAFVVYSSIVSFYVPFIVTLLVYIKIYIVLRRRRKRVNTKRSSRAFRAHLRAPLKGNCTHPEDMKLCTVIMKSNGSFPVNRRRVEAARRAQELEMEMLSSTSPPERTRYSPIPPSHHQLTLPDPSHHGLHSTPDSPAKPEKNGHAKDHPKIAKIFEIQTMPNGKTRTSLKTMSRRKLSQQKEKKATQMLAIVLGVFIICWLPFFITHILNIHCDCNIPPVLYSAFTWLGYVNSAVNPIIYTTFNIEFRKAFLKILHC
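HEK293 Trex D2 cells, tetracycline-induced, o/n 30 C 5% CO2; no-wash Ca dye, RT 30–90 min; 10-cycle baseline, 23 nl cpd added, kinetic Ca read 180 s; agonist hits = positive Ca response.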
D2 ag-2: human D2 receptor agonism in beta-arrestin assay | P14416 | AID 624465 | activation, % (no concentration beside the values) | DiscoveRx PathHunter D2 beta-arrestin, luminescence, 90 min; 100% = 57 uM dopamine signal | 360,000 compounds, 0.084% hits; in the data active = activation above about 40%; inconclusive = between about 15% and that limit
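Agonist mode: compounds alone added to overnight-plated D2 PathHunter cells for 90 min at 37 C, with 57 uM final dopamine (EC100) defining full response. Beta-arrestin recruitment detected by chemiluminescent reagent, read after 1 h at ambient temperature.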
D2 PAM-1: potentiates the human D2 dopamine receptor allosterically; P14416; potentiation, % (no concentration beside the values); DiscoveRx D2 beta-arrestin cells, luminescence, 90 min; 100% = 57 uM dopamine signal; 360,000 compounds, 0.23% hits; in the data active = potentiation above about 50%; inconclusive = mostly about 30% to 49%
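PathHunter beta-arrestin assay in DiscoveRx D2 cells. Compounds were added with an EC20 of dopamine (50 nM final) for 90 min at 37 deg C. Luminescence was read 1 h after detection reagent, with 57 uM dopamine as the EC100 control.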
D2 antagonist: antagonists of human D2 dopamine receptor; AID 485344; HEK293 TREx D2 cells, calcium flux, dopamine EC80; P14416; 340,000 compounds, 2% hits; inhibition, % at 10 µM; in the data active = inhibition above about 30%; inactive = below that, where a call was filed
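Cells plated overnight at 30 C with tetracycline; no-wash calcium dye, 30–90 min RT; 10 s baseline; compound pinned; 180 s read; EC80 dopamine added; another 180 s read.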
D2 PAM-2: positively modulates the human D2 dopamine receptor allosterically. P14416. HEK293 T-REx D2, calcium flux, EC20 dopamine potentiation. potentiation, % at 10 µM. 340,000 compounds, 0.34% hits;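 active = potentiation over 3 SD above the plate norm, cut at about 30% in these data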
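Potentiation of an EC20 dopamine calcium response measured kinetically over 180 s, after a preceding 180 s compound-only read flagging agonists. Cells: inducible Hek293 Trex D2 line, 4000/well, cultured overnight at 30 C before dye loading.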
Hits are given with their value; - = inactive; ? = inconclusive; . = no result given.

SMILES	D2 ag-1	D2 ag-2	D2 PAM-1	D2 antagonist	D2 PAM-2
O=C(Nc1ccccc1)N(Cc1c[nH]c2ccccc12)C1CCCCCC1	-	.	.	.	-
Cc1ccc(OCCCC(=O)Nc2nc3ccccc3[nH]2)cc1	-	-	-	-	-
CC(=O)c1ccc2noc(-c3ccc(Cl)cc3)c2c1	-	?	?	-	-
COc1ccc(-c2nc3scc(CCNC(=O)c4cccc(Br)c4)n3n2)cc1	-	.	.	.	-
COc1ccc(-n2c(N)c(-c3nc4ccccc4n3C)sc2=S)cc1	-	-	-	34	-
O=C1NCCN1Cc1ccc(Cl)cc1	-	-	-	-	48.9
O=C(NCC(c1ccco1)N1CCCC1)c1cn(-c2ccccc2)nc1-c1ccc(F)cc1 (configuration not stated)	-	-	-	76	-
CCN1CCN(C2=C(NS(=O)(=O)c3ccc(C)cc3)C(=O)c3ccccc3C2=O)CC1	-	-	-	39	-
CN1CCN(c2nc(-c3ccccc3)ncc2S(=O)(=O)c2ccccc2)CC1	-	-	-	54.3	-
CCCCNC(=O)N1CCOCCOCCN(C(=O)NCCCC)CCOCCOCC1	-	-	-	32.3	.
COc1cc(NC(=O)N(Cc2ccco2)C2CCN(C(C)=O)CC2)cc(OC)c1OC	.	.	.	.	-
CC1CCN(S(=O)(=O)N2CCC(C(=O)NCc3cccnc3)CC2)CC1	-	-	-	-	-
COc1cc(CN2CCCCCC2)cc(OC)c1O	-	-	-	-	-
O=C(NCc1ccccc1)c1nc(-c2cccs2)no1	-	-	-	36	-
O=C(/C=C/c1ccccc1)Nc1ccc(Br)cn1	-	-	-	-	-
CCOc1ccccc1NC(=O)CSc1ccc([N+](=O)[O-])cc1	-	-	-	41	-
Cc1cccc(C)c1OCc1cc(=O)n2c3c(sc2n1)CCCC3	-	.	.	.	-
CCCNC(=O)C(=O)Nc1ccc(N(C)C)cc1	-	-	-	-	-
COc1ccc(N2CCN(S(=O)(=O)c3c(C)nc4sc(C)cn4c3=O)CC2)cc1	-	.	.	.	-
O=C(O)c1cccc(-n2c(-c3cnccn3)n[nH]c2=S)c1	-	-	-	30.3	-
COc1cccc(C2C3=C(CC(C)(C)CC3=O)Nc3n[nH]c(C)c32)c1 (configuration not stated)	-	-	-	-	31
COc1cc2c(cc1OC)-c1nnnn1C(C)(C)C2	-	-	-	-	-
Cc1ccc(C(=O)Nc2cccc(S(=O)(=O)N3CCCCC3)c2)cc1[N+](=O)[O-]	-	-	-	-	-
Cc1ccc2[nH]c3c(=O)n(CC(=O)NCCCN4CCN(c5ccc(F)cc5)CC4)ncc3c2c1	-	-	-	63	-
CC(CCc1ccccc1)NC(=O)c1ccccc1C(=O)O (configuration not stated)	30	-	-	-	-
SMILES	D2 ag-1	D2 ag-2	D2 PAM-1	D2 antagonist	D2 PAM-2
OCC1CCCCN1CC(O)COC(c1ccc(F)cc1)c1ccc(F)cc1 (configuration not stated)	-	-	-	31	-
O=C(c1ccco1)N(Cc1ccccc1)Cc1ccccn1	-	-	-	56.6	-
Cn1nc(C(C)(C)C)cc1NC(=O)Nc1cc(Cl)cc(Cl)c1	-	-	-	-	-
CCc1ccccc1NC(=O)NC1CC2CCC(C1)N2Cc1cccs1 (configuration not stated)	-	-	-	55.0	-
COC(=O)[C@@]1(Cc2ccc(OC)cc2)[C@@H]2C(=CC(=O)[C@H]2CC(=O)C(=O)N2CCCC2)CN1C(=O)c1ccccc1	-	-	-	38	-
COc1ccc(C(CNC(=O)c2ccc3c(c2)OCCO3)N(C)C)cc1 (configuration not stated)	-	-	-	45	.
CCNC(=O)Nc1ccc(-n2nc(C)c(C(=O)OCC)c2C)nc1	-	-	-	45.0	-
Cc1ccc(OCC(=O)Nc2cccc(OCc3cc(=O)n4cccc(C)c4n3)c2)cc1C	-	.	.	.	-
